PubChem BioAssay AID2284185 (EPA ToxCast)
The source made the active and inactive calls. How the source made its calls: active means hit-call score of the fitted dose curve at least 0.9, where 1 is the maximum; inactive means score below 0.9.

The compounds below were run against human Dopamine Receptor D4.2 Antagonism, DRD4 (gene 1815) (UniProt P21917) (assay: ERF_TW_GPCR_hDRD4: Eurofins (ERF) G Protein-Coupled Receptor (GPCR) Radioligand Binding LeadHunter Assay for human Dopamine Receptor D4.2 Antagonism).
Sequence of human Dopamine Receptor D4.2 Antagonism, DRD4 (gene 1815) (P21917 whole entry, looked up): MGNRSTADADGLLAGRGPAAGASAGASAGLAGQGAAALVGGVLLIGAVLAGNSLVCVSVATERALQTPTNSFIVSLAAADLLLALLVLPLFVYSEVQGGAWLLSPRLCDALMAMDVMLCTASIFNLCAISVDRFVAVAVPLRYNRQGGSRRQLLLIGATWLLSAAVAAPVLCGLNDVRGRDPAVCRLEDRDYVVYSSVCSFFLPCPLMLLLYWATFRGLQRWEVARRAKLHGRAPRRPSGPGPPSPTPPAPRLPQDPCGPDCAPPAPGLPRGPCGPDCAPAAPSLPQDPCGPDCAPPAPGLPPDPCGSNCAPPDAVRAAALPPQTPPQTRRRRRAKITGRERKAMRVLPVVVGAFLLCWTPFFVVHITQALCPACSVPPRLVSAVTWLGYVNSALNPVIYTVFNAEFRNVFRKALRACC
Description: ERF_TW_GPCR_hDRD4 is a biochemical, single-readout assay that uses extracted gene-proteins in a cell-free assay. Measurements were taken 2 hour after chemical dosing in a 96-well plate. See D4.2 Human Dopamine GPCR Binding (Antagonist Radioligand) Assay, Panlabs.ERF_TW_GPCR_hDRD4 is an assay component calculated from the ERF_TW_GPCR_hDRD4 assay. It is designed to measure radioligand binding using a type of binding reporter as detected by scintillation counting with radiometry technology.Data from the assay component ERF_TW_GPCR_hDRD4 was analyzed at the assay endpoint, ERF_TW_GPCR_hDRD4, in the positive analysis fitting direction relative to DMSO as the negative control and baseline of activity. Using a type of binding reporter, loss-of-signal activity can be used to understand changes in binding as they relate to gene DRD4. To generalize the intended target to other relatable targets, this assay endpoint is annotated to the gpcr intended target family, where the subfamily is dopamine.
Human recombiant cells are prepared in Tris-HCl buffer pH 7.4. A 24 ug aliquot is incubated with 0.5 nM [3H] Spiperone for 2 hours at 25C. Non-specific binding is estimated in the presence of 10 uM Haloperidol.
In the case of `O=C(/C=C/c1ccc(O)cc1)CC(=O)/C=C/c1ccc(O)cc1`, the AC50 was 1.12 µM (active).
